# Inconclusive results are not listed. Calls of active or inactive are those of the source. Unless noted, the call rests on the fitted dose curve.
# Tests used:
# [1] = Cytotoxicity counterscreen for inhibitors of SARS-CoV-2 cell entry (AID 1645845); conditions: outcome: dose series up to 57.1 µM unless noted; further: nearly all actives have a fitted effect of over 50% in size
# How it was run: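 Counterscreen run in the same HEK293-ACE2 line as the pseudotyped-particle entry assay, without particles. Viability after 48 h at 37 C was read as ATP luminescence, scaled between cell-containing and cell-free wells.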
# [2] = Primary qHTS to identify inhibitors of SARS-CoV-2 cell entry (AID 1645846); conditions: SARS-CoV-2 pseudovirus cell entry assay, luminescence; activity change, negative = inhibition: at 57.1 µM (top of the series) unless noted; further: nearly all actives have a fitted effect of over 45% in size; further: potency means the concentration at half of the fitted maximal effect
# How it was run: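 Luminescence readout (Bright-Glo luciferase) 48 h after pseudoparticle addition. HEK293-ACE2 cells, 1500/well; compound pre-incubation 1 h; Normalized to spike PP and bald PP.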
# [3] = VSVG counterscreen qHTS to identify inhibitors of SARS-CoV-2 cell entry (AID 1645847); further: nearly all actives have a fitted effect of over 65% in size; further: potency means the concentration at half of the fitted maximal effect; on activity change, negative = inhibition: on the % scale 0 is the no-effect control and ±100 the full control effect
# How it was run: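 HEK293-ACE2 cells (Expi293F stably expressing human ACE2) were pretreated with compound for 1 h at 37 °C, then infected with MLV-based VSV-G pseudotyped particles for 48 h. Luciferase luminescence was normalized to VSV-G PP and bald PP wells.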
# [4] = biological target: Nuclear receptor subfamily 1 group I member 3 (Homo sapiens) (UniProt Q14994); test: Primary qHTS for antagonist of constitutive androstane receptor (CAR) against the NCATS DSHEA and TCM libraries (AID 1794836; active means well fitted curve in the direction sought with a large enough effect; an effect the other way counts as inactive or inconclusive;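 further: HepG2 cells stably expressing hCAR with CYP2B6 luciferase reporter stimulated by CITCO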)
# How it was run: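 HepG2-CYP2B6-hCAR cells, attached 5 h, given compounds plus CITCO agonist […], incubated 24 h at 37 C. Luciferase luminescence read, multiplexed with CellTiter-Fluor viability (Ex/Em 405/540 nm).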
# [5] = biological target: Alpha-galactosidase (Coffea arabica) (UniProt Q42656); test: Counterscreen for Glucocerebrosidase Inhibitors: qHTS Assay for Coffee Bean alpha-Galactosidase at pH 4.5 (AID 957; active means well fitted curve in the direction sought with a large enough effect; an effect the other way counts as inactive or inconclusive;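 further: plate controls were enzyme alone for no effect and no enzyme for full effect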)
# How it was run: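 Fluorogenic qHTS at pH 4.5 (citrate buffer with Tween-20): 2 nM enzyme, 80 uM 4-MU-alpha-galactoside substrate, compound titrated 0.7 nM to 77 uM, 20 min room temperature. Glycine/NaOH stop; 4-MU read Ex 365/Em 440; Hill-equation AC50 against no-enzyme and enzyme controls.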
# [6] = biological target: Alpha-galactosidase (Coffea arabica) (UniProt Q42656); test: Counterscreen for Glucocerebrosidase Inhibitors: qHTS Assay for Coffee Bean alpha-Galactosidase at pH 5.9 (AID 998; active means well fitted curve in the direction sought with a large enough effect; an effect the other way counts as inactive or inconclusive;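 further: plate controls were uninhibited enzyme for no effect and no-enzyme basal signal for full effect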)
# How it was run: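 Enzyme 2 nM + cpd (0.7 nM–77 uM titration) + 4-MU-alpha-Gal 80 uM, pH 5.9 citrate/Tween-20, RT 20 min, NaOH/glycine stop pH 10, fluor 365/440. Normalized to no-enzyme and full-activity controls; Hill-fit AC50.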
# [7] = Validation screen for inhibitors of Lassa infection (AID 463096); further: on the % scale 0 is the no-effect control and ±100 the full control effect
# [8] = biological target: Bile acid receptor (Homo sapiens) (UniProt Q96RI1); test: qHTS assay for small molecule agonists of farnesoid X receptor signaling (AID 588527); conditions: HEK293T FXR-UAS-bla, beta-lactamase ratio, 16 h; stronger effect = higher value;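 further: 0% = vehicle basal and 100% = reference agonist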
# How it was run: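 FXR-UAS-bla HEK293T cells (10% dialyzed FBS) preincubated 5-7 h at 37 C, then compounds at up to 92 uM for 16 h at 37 C. CCF4 beta-lactamase read-out after 2 h RT. Normalized to chenodeoxycholic acid (100 uM) and DMSO; Hill fit gave EC50 and efficacy.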
# [9] = MultiTox-Fluor Cytotoxicity Assay - LYMP1-002 - Dead Cells (AID 960; active means well fitted curve in the direction sought with a large enough effect; an effect the other way counts as inactive or inconclusive; further: potency means the concentration at half of the fitted maximal effect; nearly all actives have a fitted effect of over 60% in size)
# How it was run: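 Dead-cell fluorescence (Ex/Em 485/520) after 16 h compound exposure at 37 C of LYMP1-002 lymphoblastoid cells in complete medium; AC50 by Hill equation, with data scaled between DMSO and 15 uM tetraoctylammonium bromide.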
# [10] = qHTS profiling of the MIPE4 collection as inhibitors of Plasmodium falciparum (3D7) proliferation (AID 743344; call rule not given here;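 further: scaled between DMSO vehicle wells and 0.29 µM artemisinin as full inhibition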); conditions: P. falciparum 3D7 in erythrocytes, SYBR Green DNA fluorescence, 72 h; at 28.5 µM (top of the series)
# How it was run: (§1)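 Parasite DNA was quantified by SYBR Green I fluorescence (ex 485, em 535 nm) after overnight lysis in saponin/Triton buffer at room temperature. Cultures at 0.3% parasitemia and 2.5% hematocrit were first exposed to compound for 72 h at 37 C; signals were normalised to artemisinin (0.29 uM) and vehicle wells.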
# [11] = qHTS profiling of the MIPE4 collection as inhibitors of Plasmodium falciparum (DD2) proliferation (AID 743345; call rule not given here); conditions: P. falciparum Dd2 in erythrocytes, SYBR Green DNA, 72 h; at 28.5 µM (top of the series)
# How it was run: as §1
# [12] = qHTS profiling of the MIPE4 collection as inhibitors of Plasmodium falciparum (DD2) proliferation (Rep 2) (AID 743346; call rule not given here); conditions: P. falciparum Dd2 in erythrocytes, SYBR Green DNA, 72 h; at 28.5 µM (top of the series)
# How it was run: as §1
# [13] = qHTS profiling of the MIPE4 collection as inhibitors of Plasmodium falciparum (HB3) proliferation (AID 743347; call rule not given here;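 further: plate controls were DMSO vehicle wells for no effect and artemisinin wells for full effect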); conditions: P. falciparum HB3 in erythrocytes, SYBR Green DNA, 72 h; at 28.5 µM (top of the series)
# How it was run: as §1
# [14] = KB-8-5-11 P-gp reporter qHTS against the NCATS DSHEA and TCM libraries (AID 1919977; active means well fitted curve in the direction sought with a large enough effect; an effect the other way counts as inactive or inconclusive; further: 0% is about no effect)
# How it was run: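 P-gp-overexpressing KB-8-5-11 cells (500/well) were plated in colchicine-free DMEM with 10% FBS, attached ~4 h, then exposed to substance titrations for ~72 h at 37C. Viability was read by CellTiter-Glo luminescence.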
# [15] = biological target: Glutathione peroxidase 1 (Homo sapiens) (UniProt P07203); test: Primary qHTS Assay for Inhibitors of Recombinant Selenoprotein Glutathione Peroxidase 1 (GPX1) (AID 1845191; active means well fitted curve in the direction sought with a large enough effect; an effect the other way counts as inactive or inconclusive; further: nearly all actives have a fitted effect of over 65% in size)
# How it was run: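 GR-coupled readout: NADPH consumption tracked by fluorescence, ex 340/em 450 nm, at t=0 and after 15 min at RT. Final mix 10 nM GPX1, 1 mM GSH, 0.5 mM CHP, 0.5 mM NADPH, 100 nM GR, 0.01% BSA, following 30 min enzyme–compound preincubation.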
# [16] = biological target: Phospholipid hydroperoxide glutathione peroxidase GPX4 (Homo sapiens) (UniProt P36969); test: Primary qHTS Assay for Inhibitors of Recombinant Selenoprotein Glutathione Peroxidase 4 (GPX4) (AID 1845192; active means well fitted curve in the direction sought with a large enough effect; an effect the other way counts as inactive or inconclusive; further: on the % scale 0 is the no-effect control and ±100 the full control effect; nearly all actives have a fitted effect of over 65% in size)
# How it was run: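 Steps: GPX4 plus compound, 30 min RT; add GR/GSH/NADPH master mix; start with cumene hydroperoxide; read 340/450 nm fluorescence at 0 and 15 min. Finals were 200 nM GPX4, 1 mM GSH, 0.5 mM CHP, 0.5 mM NADPH, 100 nM GR.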
# [17] = qHTS drug screen for cell cycle checkpoint inhibitors in PARPi-resistant BRCA-mutant ovarian cancer cell lines. (AID 1963452); conditions: PEO1/OlaR viability, CellTiter-Glo luminescence, 96 h, stronger effect = lower value
# How it was run: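 PEO1, PEO4 and PEO1/OlaR ovarian cancer cells, 600 per well, exposed 96 h at 37C to a dilution series. Viability read by CellTiter-Glo luminescence, normalized to DMSO and empty wells; activity summarized as Z-AUC.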
# Chain of Nuclear receptor subfamily 1 group I member 3 (Homo sapiens) (Q14994 whole entry, looked up): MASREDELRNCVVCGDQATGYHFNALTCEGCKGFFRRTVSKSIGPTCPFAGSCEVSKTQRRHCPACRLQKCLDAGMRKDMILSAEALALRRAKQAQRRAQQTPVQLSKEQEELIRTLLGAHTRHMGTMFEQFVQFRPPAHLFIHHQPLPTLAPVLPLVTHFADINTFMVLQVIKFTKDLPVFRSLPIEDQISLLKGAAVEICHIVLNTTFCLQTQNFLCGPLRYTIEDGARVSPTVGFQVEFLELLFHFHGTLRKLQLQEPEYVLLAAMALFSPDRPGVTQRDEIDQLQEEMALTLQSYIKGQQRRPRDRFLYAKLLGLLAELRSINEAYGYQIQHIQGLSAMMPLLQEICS
# Chain of Alpha-galactosidase (Coffea arabica) (Q42656 whole entry, looked up): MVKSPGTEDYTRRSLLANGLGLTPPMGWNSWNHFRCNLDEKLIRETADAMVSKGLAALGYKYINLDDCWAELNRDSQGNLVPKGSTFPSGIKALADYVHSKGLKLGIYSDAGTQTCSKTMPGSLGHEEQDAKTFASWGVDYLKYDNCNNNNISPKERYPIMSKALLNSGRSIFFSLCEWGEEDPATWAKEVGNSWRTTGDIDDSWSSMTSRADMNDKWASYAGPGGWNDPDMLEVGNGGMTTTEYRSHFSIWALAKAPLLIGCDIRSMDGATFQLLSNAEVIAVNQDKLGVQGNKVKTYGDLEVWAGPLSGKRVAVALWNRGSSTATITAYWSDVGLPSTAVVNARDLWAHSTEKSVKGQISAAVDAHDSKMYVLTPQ
# Chain of Glutathione peroxidase 1 (Homo sapiens) (P07203 whole entry, looked up): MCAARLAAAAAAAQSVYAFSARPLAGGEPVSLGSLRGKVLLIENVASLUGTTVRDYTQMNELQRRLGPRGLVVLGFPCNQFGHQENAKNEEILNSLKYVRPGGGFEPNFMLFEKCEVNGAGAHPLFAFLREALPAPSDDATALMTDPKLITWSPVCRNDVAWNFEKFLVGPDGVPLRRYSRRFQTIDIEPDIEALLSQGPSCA
# Chain of Phospholipid hydroperoxide glutathione peroxidase GPX4 (Homo sapiens) (P36969 whole entry, looked up): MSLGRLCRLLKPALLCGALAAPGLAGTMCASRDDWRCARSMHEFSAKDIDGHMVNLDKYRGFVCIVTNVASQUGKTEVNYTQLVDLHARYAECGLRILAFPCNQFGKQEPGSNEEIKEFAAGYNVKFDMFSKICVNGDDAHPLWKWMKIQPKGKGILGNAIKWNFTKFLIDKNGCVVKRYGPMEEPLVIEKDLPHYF
# Chain of Bile acid receptor (Homo sapiens) (Q96RI1 whole entry, looked up): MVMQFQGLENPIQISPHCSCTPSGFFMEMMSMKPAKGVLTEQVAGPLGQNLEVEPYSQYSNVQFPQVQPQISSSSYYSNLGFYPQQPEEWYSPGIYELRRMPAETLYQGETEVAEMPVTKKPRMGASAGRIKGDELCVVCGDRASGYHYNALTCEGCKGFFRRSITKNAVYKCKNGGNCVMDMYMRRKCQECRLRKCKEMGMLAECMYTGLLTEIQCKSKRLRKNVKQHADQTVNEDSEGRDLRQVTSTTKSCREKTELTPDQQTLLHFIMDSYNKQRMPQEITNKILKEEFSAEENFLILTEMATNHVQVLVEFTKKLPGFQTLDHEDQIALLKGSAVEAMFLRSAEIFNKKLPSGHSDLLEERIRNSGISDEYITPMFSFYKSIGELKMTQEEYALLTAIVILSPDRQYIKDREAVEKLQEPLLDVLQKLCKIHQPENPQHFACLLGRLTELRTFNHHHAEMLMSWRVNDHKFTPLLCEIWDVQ
smiles,measurement,setting,value
Cc1c[nH]c(/C=C2\C(=O)Nc3ccccc32)c1CCC(=O)O,Potency,[1],inactive
same,"activity change, negative = inhibition",[2],-20.8%
COC(=O)[C@H]1[C@@H](O)[C@@]2(O)c3c(OC)cc(O[C@@H]4O[C@@H]([C@@H](O)CO)CO[C@H]4OC)cc3O[C@@]2(c2ccc(OC)cc2)[C@@H]1c1ccccc1,Potency,[1],inactive
same,Potency,[2],inactive
COc1ccc(C(=O)C2CCN(CC(=O)N(Cc3nc4c(c(=O)[nH]3)COCC4)CC3CC3)CC2)cc1,Potency,[1],inactive
same,"activity change, negative = inhibition",[2],-20.6%
same,Potency,[3],8.57 µM (active)
O=C(CCCc1ccc2cccnc2n1)NCc1cc(-c2ccc(F)c(C(F)(F)F)c2)no1,Potency,[1],inactive
same,"activity change, negative = inhibition",[2],-12.5%
CS(=O)(=O)c1ccc(-c2cnc(NCc3ccco3)n3cnnc23)cc1,Potency,[1],inactive
same,"activity change, negative = inhibition",[2],-43.5%
same,Potency,[3],inactive
CCC(=O)N1CCOc2c(cc(-c3cc(OC)cc(OC)c3)cc2C(=O)N[C@H]2CCCN(C)C2)C1,Potency,[1],inactive
same,"activity change, negative = inhibition",[2],-26.1%
C[C@H]1[C@H](C)CC[C@]2(C(=O)O)CC[C@]3(C)C(=CC[C@@H]4[C@@]5(C)CC[C@H](O)C(C)(C)[C@@H]5CC[C@]43C)[C@H]12,Potency,[1],inactive
same,"activity change, negative = inhibition",[2],0.662%
same,Potency,[4],inactive
CN(CCOc1ccc(C[C@H](Nc2ccccc2C(=O)c2ccccc2)C(=O)O)cc1)c1ccccn1,outcome,[5],inactive
same,outcome,[6],inactive
same,Potency,[7],inactive
same,activation,[8],-7.09% (inactive)
COc1cc(/C=C/C(=O)CC(=O)/C=C/c2ccc(O)c(OC)c2)ccc1O,Potency,[9],31.6 µM (active)
CN1CCN(c2ncc(-c3cc(Cl)cc(Cl)c3Cl)c(N)n2)CC1,"parasite growth, % of DMSO control",[10],53.8%
same,"parasite growth remaining, % of DMSO control (lower = more inhibition)",[11],75.6%
same,"parasite growth, % of control (lower = inhibition)",[12],39.8%
same,"growth, % of control",[13],81.9%
O=C(NCc1ccccc1)c1csc(Nc2ccncn2)n1,"parasite growth, % of DMSO control",[10],30.1%
same,"parasite growth, % of control (lower = inhibition)",[12],36.6%
same,"growth, % of control",[13],31.7%
CON(C)C(=O)N1N=C(c2cc(F)ccc2F)S[C@@]1(CCCN)c1ccccc1,Potency,[3],0.0241 µM (active)
CC1=C(/C=C/C(C)=C/C=C/C(C)=C/C=C/C=C(C)/C=C/C=C(C)/C=C/C2=C(C)CCCC2(C)C)C(C)(C)CCC1,Potency,[4],inactive
same,Potency,[14],inactive
CC[C@H](CC[C@@H](C)[C@H]1CC[C@H]2[C@@H]3CC=C4C[C@@H](O)CC[C@]4(C)[C@H]3CC[C@]12C)C(C)C,Potency,[4],inactive
CC1(C)C(=O)N(c2ccc(C#N)c(C(F)(F)F)c2)C(=S)N1Cc1ccc(-c2cn[nH]n2)cc1,Potency,[15],inactive
same,Potency,[16],inactive
same,Z-AUC,[17],0.1 (inactive)
same,Z-AUC,[17]; measured here: PEO1 parental Z-AUC,0.427
same,Z-AUC,[17]; measured here: PEO4 Z-AUC,0.68
Cn1c(CCCCCCC(=O)NO)nc2cc(N(CCCl)CCCl)ccc21,Potency,[15],inactive
same,Potency,[16],inactive
C[C@H]1[C@H](C)CC[C@]2(C(=O)O)CC[C@]3(C)C(=CC[C@@H]4[C@@]5(C)C[C@@H](O)[C@H](O)[C@@](C)(CO)[C@@H]5CC[C@]43C)[C@H]12,Potency,[14],inactive
CNC(=O)c1cccc2cc(Oc3ccnc4cc(OCC5(N)CC5)c(OC)cc34)ccc12,"activity change, negative = inhibition",[2],-98.2%
COC(C)(C)CCn1nc(Nc2c(C)cccc2C)c2cnc(Nc3ccc(OCCN4CCCC4)c(F)c3)nc21,Potency,[2],11.2 µM (active)
CC1=C(CO)C(=O)O[C@@H]([C@@H](C)[C@H]2CC[C@H]3[C@@H]4C[C@H]5O[C@]56[C@@H](O)C=CC(=O)[C@]6(C)[C@H]4CC[C@]23C)C1,Potency,[2],1.26 µM (active)
CCCc1cc(C(=O)N[C@H](Cc2ccc(-c3cccc(OC(F)(F)F)c3)nc2)C(=O)N[C@@H]2CCNC2)sc1C,Potency,[2],31.6 µM (active)
CC(C)(C)c1[nH]cnc1/C=c1\[nH]c(=O)/c(=C/c2ccccc2)[nH]c1=O,"activity change, negative = inhibition",[2],-98.3%
Cc1ccc(NC(=O)NCc2ccc3c(c2)CN(C2CCC(=O)NC2=O)C3=O)cc1Cl (stereo not drawn),"activity change, negative = inhibition",[2],-96.8%
CC(C)Oc1ccc(-c2nc(-c3cccc4c3CC[C@@H]4NCCO)no2)cc1C#N,Potency,[2],inactive
O=C(Nc1cnn2ccc(N3CCC[C@@H]3c3cc(F)ccc3F)nc12)N1CC[C@H](O)C1,Potency,[2],inactive
COC1=C(OC)C(=O)C(C/C=C(\C)CC/C=C(\C)CC/C=C(\C)CC/C=C(/C)CC/C=C(\C)CC/C=C(\C)CC/C=C(\C)CC/C=C(\C)CC/C=C(\C)CCC=C(C)C)=C(C)C1=O,"activity change, negative = inhibition",[2],-14.5%
C[C@@H](Oc1ccc2[nH]nc(/C=C/c3cnn(CCO)c3)c2c1)c1c(Cl)cncc1Cl,"activity change, negative = inhibition",[2],-97.5%
CC(C)(C)C(=O)N1N=CC[C@H]1c1ccccc1,"activity change, negative = inhibition",[2],-3.46%
CNC(=O)c1c(-c2ccc(F)cc2)oc2cc(N(CCO)S(C)(=O)=O)c(C3CC3)cc12,"activity change, negative = inhibition",[2],-3.84%
CN(C)CCOc1ccc(-c2nc(-c3ccc4c(c3)CC/C4=N\O)c(-c3ccncc3)[nH]2)cc1,Potency,[2],12.6 µM (active)
Cc1ccc(-c2nc(N)nc3c2nnn3Cc2cccc(CO[C@H]3CCOC3)n2)o1,"activity change, negative = inhibition",[2],-15.2%
Cc1c(NC(=O)c2cc(C(N)=O)nc3cc(F)ccc23)c(C(F)(F)F)nn1Cc1ccc(C#N)cc1,"activity change, negative = inhibition",[2],-65.9%
CN(C)C/C=C/C(=O)Nc1cccc(C(=O)Nc2cccc(Nc3ncc(Cl)c(-c4c[nH]c5ccccc45)n3)c2)c1,Potency,[2],3.16 µM (active)
Cc1cc(O)cc2c1[C@]1(C)CC[C@H]3C(C)(C)CCC[C@]3(C)[C@H]1C2,outcome,[2],inactive [at 5.25 µM]
O=C(c1c(F)ccc(NS(=O)(=O)N2CC[C@@H](F)C2)c1F)c1c[nH]c2ncc(-c3cnc(C4CC4)nc3)cc12,"activity change, negative = inhibition",[2],-17.3%
NS(=O)(=O)OC[C@@H]1C[C@@H](n2ccc3c(N[C@H]4CCc5ccccc54)ncnc32)C[C@@H]1O,"activity change, negative = inhibition",[2],-87.9%
Cc1ccc(S(=O)(=O)Nc2cc(C(F)(F)F)ccc2C(=O)Nc2nc(-c3ccccc3)cs2)cc1,Potency,[2],8.91 µM (active)
COc1cc2c(Oc3ccc4[nH]c(C)cc4c3F)ccnc2cc1OCC1(N)CC1,Potency,[2],11.2 µM (active)
OCc1ccccc1O[C@@H]1O[C@H](CO)[C@@H](O)[C@H](O)[C@H]1O,"activity change, negative = inhibition",[2],-12.3%

# — PubChem BioAssay (NCATS)
